Assay [1] in a line: Tanguay_ZF_120hpf_BRAI_legacy: (Legacy) Oregon State University Tanguay Lab 120 Hour Post-fertilization zebrafish Assay for Brain Malformation (AID 2283641). The gist of the method: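 Static exposure of staged wild-type embryos until 120 hpf, kept at 28C with light excluded and final DMSO of 0.64% (vol/vol). Presence or absence of brain malformation was noted under brightfield; mortality precluded scoring.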

Assay [2] can be described thus: Tanguay_ZF_120hpf_SOMI_legacy: (Legacy) Oregon State University Tanguay Lab 120 Hour Post-fertilization zebrafish Assay for Somite Malformation (AID 2283647). The gist of the method: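 Somitogenesis defects are recorded as binary calls in whole larvae at 120 hpf after continuous static chemical exposure starting at 6 hpf in dechorionated 5D embryos. DMSO serves as negative control and baseline.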

Assay [3] in a line: Tanguay_ZF_120hpf_PFIN_legacy: (Legacy) Oregon State University Tanguay Lab 120 Hour Post-fertilization zebrafish Assay for Pectoral Fin Malformation (AID 2283648).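 Note: each larva judged yes or no for fin defect by brightfield with dead larvae skipped.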 The gist of the method:
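Pectoral fin malformation was recorded as a binary endpoint at 120 hpf in wild-type Tropical 5D larvae, which had been dechorionated and exposed statically from 6 hpf at 28C in 0.64% DMSO. Dead embryos were excluded.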

Assay [4] is described as follows: Tanguay_ZF_120hpf_CFIN_legacy: (Legacy) Oregon State University Tanguay Lab 120 Hour Post-fertilization zebrafish Assay for Caudal Fin Malformation (AID 2283649). In a few lines:
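Single dechorionated 5D wild-type embryos are dosed at 6 hpf (final DMSO 0.64%) and held statically at 28C. Caudal fin malformation is recorded as present or absent at 120 hpf under brightfield, excluding dead embryos.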

Assay [5] is described as follows: Tanguay_ZF_120hpf_PIG_legacy: (Legacy) Oregon State University Tanguay Lab 120 Hour Post-fertilization zebrafish Assay for Pigmentation Malformation (AID 2283650). In a few lines: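 Pigment malformation recorded as a binary call at 120 hpf in zebrafish (Tropical 5D) exposed singly from 6 hpf after pronase dechorionation. Static, sealed, 28C exposure, 0.64% DMSO; mortality excludes scoring; positive-direction fit against DMSO.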

Assay [6] is described as follows: Tanguay_ZF_120hpf_CIRC_legacy: (Legacy) Oregon State University Tanguay Lab 120 Hour Post-fertilization zebrafish Assay for Circulatory Malformation (AID 2283651). In a few lines:
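Static exposure, 6–120 hpf, 28C, sealed and dark; one dechorionated 5D embryo/well; DMSO 0.64% v/v final. Binary circulation endpoint by brightfield; dead embryos not scored.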

Read-out in assay [7]: kallikrein-3 (KLK3), KLK3 (gene 354)
Nature of the assay: LTEA_HepaRG_KLK3: Life Technologies and Expression Analysis (LTEA) Assay for kallikrein-3 (KLK3) using HepaRG (AID 2283652; active = hit-call score of the fitted dose curve at least 0.9, where 1 is the maximum; inactive = score below 0.9). As to conditions: mRNA level, 48 h; actives raise or lower the signal. In a few lines:
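KLK3 transcript levels were measured by TaqMan qRT-PCR with normalisation to three housekeeping genes. HepaRG cultures received chemicals for 48 h at up to 100 uM (half-log, 8 points, 0.5% DMSO vehicle), fitted in both directions against DMSO.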

Read-out in assay [8]: solute carrier (SLC22A6), SLC22A6 (gene 9356)
The experiment in a line: LTEA_HepaRG_SLC22A6: Life Technologies and Expression Analysis (LTEA) Assay for solute carrier (SLC22A6) using HepaRG (AID 2283653; active = hit-call score of the fitted dose curve at least 0.9, where 1 is the maximum; inactive = score below 0.9). As to conditions: mRNA level, 48 h; actives raise or lower the signal. The gist of the method:
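Gene-expression endpoint in HepaRG hepatic cells: duplicate 8-point concentration-response, highest 100 uM, 48 h treatment in serum-free medium with 0.5% DMSO. SLC22A6 expression measured by qRT-PCR, normalised to ACTB/GAPDH/POLR2A.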

The nature of assay [9]: Tanguay_ZF_120hpf_TRUN_legacy: (Legacy) Oregon State University Tanguay Lab 120 Hour Post-fertilization zebrafish Assay for Truncated Body (AID 2283655). The gist of the method:
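Single dechorionated zebrafish embryos received test chemical from 6 hpf in 0.64% DMSO, kept at 28C. At 120 hpf, brightfield inspection noted any truncated body.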

A short description of assay [10]: Tanguay_ZF_120hpf_NC_legacy: (Legacy) Oregon State University Tanguay Lab 120 Hour Post-fertilization zebrafish Assay for Notochord and Tail Malformation (AID 2283656). The gist of the method:
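Binary notochord-distortion calls, made by brightfield inspection, form the read-out; activity is fitted in the positive direction against DMSO. Exposure ran statically from 6 to 120 hpf at 28C with 0.64% DMSO.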

Read-out in assay [11]: solute carrier (SLC10A1), SLC10A1 (gene 6554)
The experiment in a line: LTEA_HepaRG_SLC10A1: Life Technologies and Expression Analysis (LTEA) Assay for solute carrier (SLC10A1) using HepaRG (AID 2283657; active = hit-call score of the fitted dose curve at least 0.9, where 1 is the maximum; inactive = score below 0.9). As to conditions: mRNA level, 48 h; actives raise or lower the signal. The gist of the method:
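SLC10A1 transcript measured by TaqMan qRT-PCR, housekeeping-normalised, after 48 h chemical treatment of human HepaRG cells. Eight concentrations (half-log, max 100 uM, 0.5% DMSO vehicle) in duplicate; fitted bidirectionally against DMSO baseline.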

Read-out in assay [12]: matrix metalloproteinase-1 (MMP1), MMP1 (gene 4312)
Nature of the assay: LTEA_HepaRG_MMP1: Life Technologies and Expression Analysis (LTEA) Assay for matrix metalloproteinase-1 (MMP1) using HepaRG (AID 2283658; active = hit-call score of the fitted dose curve at least 0.9, where 1 is the maximum; inactive = score below 0.9). As to conditions: mRNA level, 48 h; actives raise or lower the signal. The gist of the method: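 In this screen, human liver HepaRG cultures receive each chemical in duplicate for 48 h (top 100 uM, 0.5% DMSO). MMP1 expression is then quantified by TaqMan qRT-PCR with ACTB/GAPDH/POLR2A normalization.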

The nature of assay [13]: CCTE_Simmons_CellTiterGLO_HEK293T: Viability Assessment in CCTE's Assays for Thyroperoxidase (TPO) Inhibition, Simmons Lab (AID 2283665). The gist of the method: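 Luminescent ATP readout (CellTiter-Glo, 20 min at room temperature) after 24 hr exposure of HEK293T cells to 5 nM–87.5 uM final compound; signal loss relative to DMSO vehicle indicated cytotoxicity; dichlone titrated as positive control.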
A general note: In ATP-based viability assays light output follows the ATP content of the culture.

Assay [14] is described as follows: Tanguay_ZF_120hpf_TR_legacy: (Legacy) Oregon State University Tanguay Lab 120 Hour Post-fertilization zebrafish Assay for Touch Response (AID 2283667). The gist of the method:
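Binary touch-response endpoint in larvae at 120 hpf after static waterborne exposure from embryo stage (28°C, 0.64% DMSO vehicle, 5 uM trimethyltin chloride as positive control); embryos dead at 24 or 120 hpf excluded; fitted as gain versus DMSO.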

Read-out in assay [15]: Cytochrome P450 (CYP24A1_1), CYP24A1 (gene 1591)
Nature of the assay: LTEA_HepaRG_CYP24A1_1: Life Technologies and Expression Analysis (LTEA) Assay for Cytochrome P450 (CYP24A1_1) using HepaRG (AID 2283671; active = hit-call score of the fitted dose curve at least 0.9, where 1 is the maximum; inactive = score below 0.9). As to conditions: mRNA level, 48 h; actives raise or lower the signal. In a few lines:
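Differentiated human HepaRG cells were exposed in duplicate for 48 h in serum-free induction medium to eight concentrations (top 100 uM, half-log steps, 0.5% DMSO). CYP24A1 mRNA was quantified by TaqMan qRT-PCR, normalized to ACTB, GAPDH and POLR2A, and fitted bidirectionally versus DMSO.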

A short description of assay [16]: Tanguay_ZF_120hpf_SWIM_legacy: (Legacy) Oregon State University Tanguay Lab 120 Hour Post-fertilization zebrafish Assay for Swim Bladder Malformation (AID 2283654).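 Note: swim bladder malformation in each larva scored yes or no under brightfield.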 The gist of the method:
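Scoring is binary for swim bladder defects at 120 hpf, by brightfield inspection of zebrafish larvae. Embryos were exposed singly from 6 hpf after pronase dechorionation, at 28C with 0.64% DMSO; mortality excluded scoring.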

For assay [17], the system named is Thyroperoxidase (TPO), gene 54314. The experiment in a line: CCTE_Simmons_AUR_rTPO: CCTE's Amplex UltraRed Assay for Thyroperoxidase (TPO) Inhibition, Simmons Lab (AID 2283662).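 For AC50: potency for loss of signal meaning inhibition of peroxidase activity.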 In a few lines:
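Rat thyroid microsomes (5 ug protein) were incubated with test compound (8 concentrations, 5 nM–87.5 uM final, 0.5% DMSO), 25 uM Amplex UltraRed and 300 uM H2O2 in 200 mM phosphate buffer for 30 min at 37C in the dark; fluorescence read at 544/590 nm.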

Assay [18] can be described thus: CCTE_Padilla_ZF_144hpf_TERATOSCORE: (Legacy) CCTE's 144 Hour Post-fertilization zebrafish Assay Teratoscore, Padilla Lab (AID 2283679; active = hit-call score of the fitted dose curve at least 0.9, where 1 is the maximum; inactive = score below 0.9;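 for AC50: zebrafish embryos with chorions exposed by immersion from 6-8 hpf to 5 dpf with daily renewal; teratogenicity score from eye scoring of death hatching and malformations at 144 hpf; higher score means more developmental defects relative to DMSO baseline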). In a few lines: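 Larvae scored by eye at 144 hpf for death, hatching and malformations after a day in clean Hanks'. Before that, daily-renewed exposure at 80 uM (0.4% DMSO, 26C) from roughly 6-8 hpf through 5 dpf, 4 embryos per chemical.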

Assay [19] in a line: STM_H9_CystineISnorm_perc: Stemina devTOX quickPredict H9 human embryonic stem cell (hESC)-based Assay for Cystine (CYSS) Metabolite Biomarker, Normalized (AID 2283713; active = hit-call score of the fitted dose curve at least 0.9, where 1 is the maximum; inactive = score below 0.9). In a few lines: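 UPLC-HRMS read-out: endogenous cystine peak area in spent medium, normalized to isotope-labeled internal standard and to median of 0.1% DMSO controls. Pluripotent H9 cells, 72h exposure, daily medium/compound replenishment; medium from last 24h sampled.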

Assay [20] in a line: STM_H9_OrnCyssISnorm_ratio: Stemina devTOX quickPredict H9 human embryonic stem cell (hESC)-based Assay for Ornithine (ORN):Cystine (CYSS) Ratio (AID 2283714). In a few lines:
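Ratio of internal-standard-normalized ornithine to cystine, measured by UPLC-HRMS in spent media from the last 24 h. H9 cells kept pluripotent, dosed 72 h with daily media and compound renewal; DMSO 0.1% serves as baseline.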

Inconclusive results are not listed. Active and inactive are the calls of the source. Rule for the calls, unless noted: active = hit-call score of the fitted dose curve at least 0.9, where 1 is the maximum; inconclusive = response in the unintended direction; inactive = score below 0.9.

Take `CN1CCCC1=O`: the compound was classed as inactive in assay [1], in [2], in assay [3], in assay [4], in assay [5] and in [6]. For the same compound, the outcome in [7], in [8], in assay [9], in assay [10], in assay [11] and in assay [12] was inactive. In addition, the outcome in assay [13], in [14] and in [15] was inactive.
Regarding `CCCCCCCCCCCCCO`, the compound was classed as inactive in [1], in assay [2], in assay [3], in [4], in assay [5] and in assay [6]. Further, the compound was classed as inactive in [9] and in assay [10].
As for `C[C@]12C=CC(=O)C=C1CC[C@@H]1[C@@H]2C(=O)C[C@@]2(C)[C@H]1CC[C@]2(O)C(=O)CO`, the compound was classed as inactive in assay [1], in [2], in assay [3], in assay [4], in assay [16] and in assay [10]. Also, the result in assay [17], in [13] and in assay [18] was inactive.
As a reminder, the AC50 is the concentration giving half of the maximal activity seen. For the compound `Cc1oc(-c2ccccc2)nc1CCOc1cccc2c1ccn2CCC(=O)O`, the compound was called inactive in assay [1], in assay [2], in [3], in assay [5], in assay [16] and in assay [9]. For the same compound, the result in assay [10] and in assay [13] was inactive. Further, the AC50 is 28.8 µM (active) in assay [17], 16.1 µM (active) in assay [18] and 0.0105 µM (active) in assay [19].
In the case of `Cc1ccc(Cl)cc1`, the result in [1], in assay [3], in [4], in assay [7], in assay [8] and in assay [10] was inactive. For the same compound, the compound was called inactive in [11], in [12] and in assay [15].
`CCCCCCOCCO`: the result in assay [1], in [2], in assay [3], in [16] and in assay [9] was inactive.
For the compound `CC(=O)C(C)=CC1C(C)=CCCC1(C)C` (stereo not drawn), the result in assay [1], in assay [2], in [3], in [4], in assay [5] and in assay [9] was inactive. Also, the call in [10] and in assay [18] was inactive.
In the case of `O=[N+]([O-])C(CO)(CO)CO`, the call in [1], in assay [2], in [4], in assay [5], in assay [10] and in assay [14] was inactive.
On to `COc1ccc2c(c1)c(CC(=O)O)c(C)n2C(=O)c1ccc(Cl)cc1`, for which the call in assay [1], in assay [2], in assay [3], in assay [4], in assay [5] and in assay [6] was inactive. The compound was classed as inactive in assay [16], in assay [9], in [10] and in assay [19]. In addition, the AC50 in assay [18] was 61.7 µM (active); in [20], 84.8 µM (active).
Consider `Clc1cc(Cl)c(Cl)cc1Cl`, for which the call in [1], in [2], in assay [4], in [5], in assay [16] and in [9] was inactive. The compound was classed as inactive in assay [14].
For `CCCCCCC(=O)OCC`, the compound was called inactive in assay [1], in [2], in [3], in assay [5], in [6] and in [16]. Also, the compound was called inactive in [9] and in assay [10].

These data come from PubChem BioAssay (EPA / NIEHS).
